Source: PubChem
Hits are enriched below; roughly 19% of the tested compounds scored in any of these assays.
TDP1 cell CPT: DT40-hTDP1 cell growth loss with CPT; chicken DT40 Tdp1-/-;hTDP1 cells + 20 nM CPT, ATP luminescence, 48 h; Potency, µM (titrated, usually from 46.2 µM), without a hit: at the highest dose activity change, negative = growth inhibition, actives largely listed as inhibitors; 420,000 tested, 12% active; AID 686979; further: potency means the concentration at half of the fitted maximal effect; nearly all actives have a fitted effect of over 55% in size
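Chicken DT40 Tdp1-/- cells complemented with human TDP1, 400 cells/well, exposed to compounds plus 20 nM camptothecin for at least 48 h at 37 C; viability read as ATP content by CellTiter-Glo luminescence.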
DT40 TDP1 no CPT: qHTS for Inhibitors of human tyrosyl-DNA phosphodiesterase 1 (TDP1): qHTS in cells in absence of CPT | AID 686978, 2013 | DT40 Tdp1-/- hTDP1 cells, no CPT, ATP luminescence, 48 h | Potency, µM (titrated, usually from 46.2 µM), for inactives: at the top dose activity change, negative = growth inhibition, most hits filed as inhibitors | 420,000 tested, 15% active; further: potency means the concentration at half of the fitted maximal effect; nearly all actives have a fitted effect of over 55% in size
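Readout: luminescence from CellTiter-Glo after 30 min in the dark at RT. Cells: DT40 Tdp1-/- with stable hTDP1, 400/well. Exposure: compounds alone, ≥48 hr, 37 °C.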
IL-1B inflam inh: inflammasome signaling inhibition, IL-1 beta readout. AID 743279. THP-1 LPS/ATP IL-1B secretion, AlphaLISA, 16 h; stronger effect = lower value. 360,000 tested, 4.7% active. activity change, % at 57.5 µM; in the data active means activity change below about -50%; inconclusive means mostly about -30% to -49%
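THP-1 cells pretreated 1 hr with compounds (up to 57.5 uM final), then stimulated with LPS (250 ng/mL final) plus ATP (1.25 mM final); secreted IL-1B measured by AlphaLISA after 16 hr, decreased signal indicating inhibition.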
HT1080-NT tox: kills 2HG-producing HT-1080-NT fibrosarcoma cells | Potency, µM (top dose mostly 46.1 µM), for the others: top-dose activity, negative = less viability, most hits filed as cytotoxic | 360,000 tested, 1.6% active | AID 686970 | HT-1080-NT fibrosarcoma viability, CellTiter-Glo ATP luminescence, 48 h;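 further: NT is the 2HG producing partner of a matched IDH1 knockdown line; potency means the concentration at half of the fitted maximal effect; 0% = DMSO-treated cells and -100% = media-only wells without cells; nearly all actives have a fitted effect of over 55% in size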
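Toxicity toward the 2HG-producing NT line was scored as %Activity, normalised to DMSO and no-cell wells, from CellTiter-Glo luminescence after 48 hours' treatment.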
HT1080 IDH1KD tx: toxicity to HT-1080 IDH1 knockdown cells (counter line). HT-1080 IDH1 knockdown viability, ATP luminescence, 48 h. Potency, µM (doses to about 46.1 µM), for inactives: at the top dose activity, negative = toxicity, most hits filed as cytotoxic. AID 686971. 360,000 tested, 2% active;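 further: potency means the concentration at half of the fitted maximal effect; 0% = DMSO wells and -100% = cell-free medium wells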
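% activity derives from luminescence (CellTiter-Glo), normalised to DMSO and no-cell wells. HT-1080-IDH1KD cells, 750/well, had 48 h compound exposure at 37 °C.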
The depositor's hits bear a star; ? = inconclusive; / = no result given; ! = not confirmed by another sample; [ ] = another dose, or the depositor's remark. Unless noted, the call rests on the fitted dose curve; in most records, active means well fitted curve in the direction sought with a large enough effect; inconclusive means small, poorly fitted or top-dose-only effect, or another doubt; inactive means no such curve, though single readings can be large; an effect the other way counts as inactive or inconclusive. Unless noted, on the % scale 0 is the no-effect control and ±100 the full control effect.

SMILES	TDP1 cell CPT	DT40 TDP1 no CPT	IL-1B inflam inh	HT1080-NT tox	HT1080 IDH1KD tx
CCN(CC)c1ccc(-c2nn3c(-c4ccccc4OC)nnc3s2)cc1	1.3µM*	1.2µM*	0	1µM*	?
CC(C)C(NS(=O)(=O)c1cccc2nsnc12)C(=O)NC1CCCCC1C (configuration not stated)	-4%	-3%	3	0%	-3%
CCCCNc1nc2c(c(=O)n(C)c(=O)n2C)n1CC(O)COc1ccccc1C (configuration not stated)	21µM*	18µM*	/	/	/
Cc1cc(C(=O)NNC(=O)Nc2ccc(Cl)cc2)no1	18%	9%	13	12%	0%
CC(=O)c1ccc(NC(=O)CC2Sc3ccccc3NC2=O)cc1 (configuration not stated)	12µM*	13µM*	/	/	/
CN1CCN(c2nc3c(c(=O)n(C)c(=O)n3C)n2CCSc2nnnn2-c2ccccc2)CC1	-14%	-22%	2	11%	15%
COC(=O)C1CCN(C(=O)c2sc3nc(-c4ccc(F)cc4)cn3c2C)CC1	?	?	35	11%	8%
OCC1(Cc2ccc(Cl)cc2)CCN(Cc2ccc(Oc3ncccn3)cc2)CC1	-25%	-19%	-90*	-14%	?
O=C(CCC(=O)Nc1ccccc1)N/N=C/c1cccnc1	?	2%	4	3%	1%
CCOc1ccc(-c2nnn(CC(=O)c3cc(OC)ccc3OC)n2)cc1	?	?	-19	20%	3%
Cc1cccc(/C=C(\c2nc3ccccc3[nH]2)S(=O)(=O)c2ccccc2)c1	4.1µM*	2.6µM*	-110*	9.2µM*	9.2µM*
CCCCCCCCCCCCCC[N+](C)(C)Cc1ccccc1	1.2µM*	1.1µM*	/	/	/
CC(C)c1onc(C(=O)N2CCCCC2C)c1[N+](=O)[O-] (configuration not stated)	0%	-11%	5	9%	?
Cc1cc(NC(=O)CN(C)CC(=O)Nc2ccc(Cl)cc2)no1	?	?	19	-4%	-14%
Cc1nc2ccccn2c1C(=O)NCc1cccnc1	-3%	4%	31	3%	7%
CS(=O)(=O)N(CC(=O)NC1CCCC1)Cc1ccc(Cl)cc1	0%	-7%	5	8%	-1%
Cc1cc(N2CCN(C(=O)c3ccco3)CC2)c2ccccc2n1	-15%	-14%	-2	3%	-3%
Cc1nc(N2CCN(c3ccccn3)CC2)c2c(C)c(C(=O)N3CCN(c4ccc(F)cc4)CC3)sc2n1	?	?	-62*	-19%	-29%
CCCCCCCCN1C(=O)[C@H](CC(=O)N2CCCCC2)C[C@@]2(C(=O)OC)CCCCC=C12	?	26µM*	?	?	?
CC(C)(C)OC(=O)N1CCC(c2c(C(=O)N3CCC(c4ccccc4)C3)cnn2-c2ccc(Cl)cc2)CC1 (configuration not stated)	13µM*	16µM*	/	/	/
CCC1CCCCN1CCCNC(=O)c1ccc2c(c1)N(Cc1cccc(C)c1)C(=O)c1ccccc1S2(=O)=O (configuration not stated)	16µM*	?	/	/	/
O=C(Nc1ccc2c(c1)CCCN2C(=O)c1ccco1)c1cc([N+](=O)[O-])ccc1Cl	?	?	-87*	-19%	?
Cc1cccc(OCC(=O)Nc2ccc(C(=O)c3ccc(C(=O)O)cc3)cc2)c1	8%	0%	56	1%	-23%
C=CCSc1nc2ccccc2c(=O)n1Cc1ccccc1	23%	-10%	0	14%	0%
O=C(NCc1ccco1)c1cnn2c(C(F)F)cc(-c3ccccc3)nc12	-29%	-26%	-4	0%	-2%
SMILES	TDP1 cell CPT	DT40 TDP1 no CPT	IL-1B inflam inh	HT1080-NT tox	HT1080 IDH1KD tx
OCC1(Cc2ccccc2)CCN(Cc2cnc(-c3ccc(Cl)cc3)nc2)CC1	?	23µM*	-94*	?	26µM*
COc1cccc(CNC(=O)CCn2cnc3ccccc3c2=O)c1	-7%	-8%	/	/	/
CCCCCCCCS(=O)c1sc2nc3c(cc2c1N)CCCC3 (configuration not stated)	13µM*	?	16	-6%	-5%
CCOc1cc(C(=S)N2CCCCC2)ccc1OS(=O)(=O)c1ccc(Br)cc1	21µM*	18µM*	-15	-21%	-1%
Cc1cc(Nc2ccccc2)nc(NCc2ccccc2)n1	8.2µM*	4.1µM*	-88*	?	23µM*
C[C@@H]1[C@@H](Sc2ccccc2)CC(=O)O[C@@H]1c1ccc(-c2ccccc2)cc1	8.2µM*	7.3µM*	-102*	?	?
Fc1cccc(Nc2cc(-n3cccn3)ncn2)c1	21µM*	10µM*	13	-7%	-25%
CC1(C(=O)NS(=O)(=O)c2ccccc2Cl)CCN1C(=O)Cc1cccc2ccccc12 (configuration not stated)	-7%	0%	-1	-2%	2%
C=CCNC(=O)c1ccc(NC(=O)C2=CSCCO2)cc1	?	?	-8	-16%	-24%
O=C(Nc1ccc(Cl)cc1)N1CCN(c2ncccn2)CC1	-12%	4%	1	7%	7%
CCC(=O)N1CCc2cc(S(=O)(=O)NCCC(=O)N3CCN(c4ccccn4)CC3)ccc21	-1%	?	8	-1%	-14%
Cc1nc2ccc(S(=O)(=O)N3CCCCC3)cc2s1	0%	-11%	6	0%	-7%
CCOc1ccccc1NC(=O)CSc1nc2c(oc3ccccc32)c(=O)n1C(C)C	-3%	-13%	/	/	/
Cc1ccc(C)c(-n2cc(CNC(C)Cn3cncn3)c(-c3ccccc3)n2)c1 (configuration not stated)	?	?	-18	1%	-14%
COc1ccc(NC(=O)c2cccnc2NCCc2ccccc2)cc1	21µM*	?	-3	-7%	-4%
CCN(CC)Cc1cc(Oc2ccc(O)c(CN(CC)CC)c2)ccc1O	21µM*	23µM*	-72*	-4%	11%
CCOc1c2ccc(C(=O)N[C@H](C)C3CCCCC3)cc2nn1CC	-20%	-10%	8	0%	0%
